From PubChem BioAssay AID743279 (National Center for Advancing Translational Sciences (NCATS), 2014)
Hit rate of the full screen: of about 360,000 compounds, about 17,000 (4.7%) were called active. About 5% were inconclusive and are not listed. Cut-off read from the data, not from the text of the source: active = activity change below about -50%; inconclusive = mostly about -30% to -49%; inactive = weaker than that. The list comes from a sample in which actives are over-represented; it also holds similar structures and randomly drawn compounds.
% is set by controls: 0 for no effect and ±100 for the full control effect.

Assay: qHTS for Inhibitors of Inflammasome Signaling: IL-1-beta AlphaLISA Primary Screen
Details: THP-1 LPS/ATP IL-1B secretion, 16 h; at 57.5 µM, stronger effect = lower value
Method in brief: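 Secreted IL-1B measured by AlphaLISA bead assay after 16 h compound exposure of THP-1 cells; compounds (final up to 57.5 uM) added 1 h before LPS (250 ng/mL) and ATP (1.25 mM) stimulation; lower signal means less secretion.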
With `O=C(Oc1cccc(C(=S)N2CCOCC2)c1)c1cccc(Cl)c1` the activity change was -5.21% (inactive). With `COc1ccc(CC(=O)Nc2nc(-c3ccc(F)c(F)c3)cs2)cc1OC` the activity change was -67.5% (active). With `COC(=O)c1ccc(C23CC4(C2)[C@H](CN(Cc2cccnc2)[C@@H]4c2ccccc2)C3c2ccc(Cl)nc2)cc1` (some centres undefined) the activity change was 24% (inactive). For `C=CC[C@@H](Cc1ccc(F)cc1)C(=O)OC[C@H]1CCCN1C(=O)[C@H](CC=C)CC(=O)N(CCO)Cc1ccccc1`, the activity change was -21.2% (inactive). In the case of `C#CCOCCOCCOCCNc1nc(N2CCN(C(=O)CCCCCCCCCCNC(=O)Cn3cc(CCCCCN)nn3)CC2)nc(N2CCN(C(=O)CCCCCCCCCCNC(=O)[C@H](CO)n3cc(CCCSC)nn3)CC2)n1`, the activity change is reported as -72.1% (active). In the case of `Fc1ccc(Cn2nnnc2C(c2cccs2)N2CCCCCC2)cc1` (centres undefined), the activity change is reported as -13.3% (inactive). With `CCOc1cc(-c2nc3cc(C)ccn3c2NCC2CCCO2)ccc1O` (centres undefined) the activity change was 2.58% (inactive). With `N#C/C=C(/c1ccc(F)cc1)N1CCOCC1` the activity change was 11.5% (inactive). In the case of `Cc1c(OC(C)C(=O)N[C@@H](Cc2ccccc2)C(=O)O)ccc2c3c(c(=O)oc12)CCCC3` (some centres undefined), the activity change is reported as 11.6% (inactive). With `COc1ccc(S(=O)(=O)N2CCSCC2)cc1` the activity change was 0% (inactive). In the case of `c1ccc2c(NCC3CCCO3)nc(-c3ccncc3)nc2c1` (centres undefined), the activity change is reported as -27.3% (inactive). For `Cc1sc2ncnc(N3CCC(C(=O)NNC(=O)c4ccc(F)cc4)CC3)c2c1C`, the activity change was -23.3% (inactive). In the case of `Cc1ccccc1-c1nc(NC(C)C)nc2cc(-c3ccccc3)sc12`, the activity change is reported as 19.3% (inactive). With `CCOC(=O)Cc1csc(SCC(=O)Nc2ccc(C)cc2F)n1` the activity change was 21% (inactive). For `CCc1ccccc1NC(=O)CN1CCN(C(=O)c2cc(C3CC3)nn2-c2ccccc2)CC1`, the activity change was -18.2% (inactive). In the case of `CC(C)(COC(=O)Nc1ccccc1)COC(=O)Nc1ccccc1`, the activity change is reported as -50.5% (active). In the case of `Cc1ccc(C2C(C#N)C(C#N)N3CCCN23)cc1` (centres undefined), the activity change is reported as 0.442% (inactive). For `O=C(c1ccc(CS(=O)(=O)c2ccccc2)o1)N1CCN(c2ccccc2)CC1`, the activity change was 41.8% (inactive). In the case of `O=C(Nc1ccc(Cl)cc1)c1csc([C@H]2C[C@H](O)[C@@H](CO)O2)n1`, the activity change is reported as 17.6% (inactive). For `Cc1ccc(S(=O)(=O)N(C)C)cc1NC(=O)c1n[nH]c(=O)c2ccccc12`, the activity change was -9.1% (inactive). With `CCC1CCCCN1C(=O)CSc1nc(C)cc(C)n1` (centres undefined) the activity change was -6.03% (inactive). In the case of `CN(N)c1nc(N2CCCC2)nc(N2CCCC2)n1`, the activity change is reported as 3.61% (inactive). With `COCCCn1c(C(=O)NC2CCCCC2)cc2c(=O)n3cccc(C)c3nc21` the activity change was -7.13% (inactive). In the case of `CSCCC(C(=O)NC(C)(C)C)n1c(-c2ccccc2)nc2ccccc21` (centres undefined), the activity change is reported as 15.5% (inactive). In the case of `CC(C)(C)c1ccc(S(=O)(=O)NC(=O)C2(C)CCN2C(=O)CC2CC2)cc1` (centres undefined), the activity change is reported as -3.72% (inactive). With `CCOC(=O)C1=CCC(c2ccc(F)cc2)N(S(=O)(=O)c2ccc(C)cc2)C1` (centres undefined) the activity change was 30.7% (inactive). With `CC(=O)c1c(C)[nH]c(C(=O)OCC(=O)Nc2c(C)n(C)n(-c3ccccc3)c2=O)c1C` the activity change was 30.6% (inactive). With `[O-][n+]1onc2c1CCc1[nH]c(-c3ccccc3)nc1-2` the activity change was -66.3% (active). In the case of `CCN(CC)CCCNC(=O)Cn1cnc2sc(C)c(S(=O)(=O)N3CCN(c4ncccn4)CC3)c2c1=O`, the activity change is reported as 18.1% (inactive). In the case of `O=C(C(=O)N1CCC(c2ccccc2)CC1)c1ccccc1`, the activity change is reported as 27.9% (inactive). In the case of `O=C(COC(=O)C1CCCO1)Nc1nc(-c2ccc(F)cc2)cs1` (centres undefined), the activity change is reported as -13.3% (inactive). With `Nc1ccc(C(=O)Nc2ccccc2N)cc1` the activity change was -21% (inactive). For `Cc1cccc(Oc2c([N+](=O)[O-])c(=O)n(C)c3ccccc23)c1`, the activity change was -101% (active). In the case of `CC1(C(=O)NS(=O)(=O)Cc2cccc(Cl)c2)CCN1C(=O)Cc1ccccc1` (centres undefined), the activity change is reported as 3.48% (inactive). For `O=C(Nc1ccc(C(=O)O)cc1)/C(=C/c1ccc([N+](=O)[O-])cc1)NC(=O)c1ccccc1`, the activity change was -62.1% (active). In the case of `CC1(Oc2ccc(Cl)cc2)CCN(Cc2csc3ccccc23)C1` (centres undefined), the activity change is reported as 17.7% (inactive). For `C/C(=N\NC(=O)NC1CCCCC1)c1ccc(OC(F)F)cc1OC(F)F`, the activity change was -80.5% (active). For `Cc1cccc(NC(=O)c2nc(S(=O)(=O)Cc3ccccc3)ncc2Cl)c1`, the activity change was -103% (active). In the case of `COc1ccccc1-n1c(SCC(=O)Nc2ccc(Cl)cc2)nc(O)c(Cc2ccccc2)c1=O`, the activity change is reported as 0% (inactive). For `O=C(Nc1ccc(F)cc1)C(=O)c1cn(CC(=O)N2CCOCC2)c2ccccc12`, the activity change was 8.7% (inactive). For `Cc1cc(C)nc(NC(=O)c2cccc([N+](=O)[O-])c2)c1`, the activity change was -4.03% (inactive). In the case of `CCn1cc(C(=O)NC2CCCCCC2)c(=O)c2cc(S(=O)(=O)N3CCCCC3)ccc21`, the activity change is reported as -14.9% (inactive). In the case of `Cc1nc2ccccc2c(=O)n1NC(=O)c1ccc(Cl)c([N+](=O)[O-])c1`, the activity change is reported as -60.1% (active). With `COc1cc(CC(=O)Nc2nc(-c3ccc(F)c(F)c3)cs2)cc(OC)c1OC` the activity change was -57% (active). For `CN1CCn2cnc(C(=O)NCC(=O)OC(C)(C)C)c2C1=O`, the activity change was 3.21% (inactive). With `O=C(c1ccc(Cn2cc([N+](=O)[O-])cn2)o1)N1CCCC1` the activity change was 13.7% (inactive). In the case of `Cc1ccc(S(=O)(=O)N2CC[C@H]3[C@@H](C2)C(=O)C[C@@H](c2ccccc2)N3S(=O)(=O)c2ccc(C)cc2)cc1`, the activity change is reported as -0.365% (inactive). With `CC(=O)Nc1ccc(NC(=O)c2ccc3c(c2)C(=O)N(c2ccccc2C)C3=O)cc1` the activity change was 0% (inactive). With `COC(=O)C1NN=C(C(=O)c2ccc(Br)cc2)C1c1cccc(Br)c1` (centres undefined) the activity change was 19.6% (inactive). In the case of `Cc1ccc(-n2cc(CN(C)Cc3nccn3C)c(-c3cccc(C)c3)n2)cc1`, the activity change is reported as -85.3% (active). With `Cc1c(O)c(C)c2c(c1O)C(=O)C[C@@H](c1ccccc1)O2` the activity change was 40.2% (inactive). In the case of `N=C1C(c2nc3ccccc3[nH]2)=C(O)CN1NC(=O)c1c[nH]c2ccccc12`, the activity change is reported as 27.9% (inactive). For `N#Cc1cccc(NC(=O)COC(=O)c2ccccc2C(=O)c2ccc(Cl)c([N+](=O)[O-])c2)c1`, the activity change was -112% (active). With `COc1ccc(NC(=S)NCC2CCN(c3ccc(OC)cc3)C2)cc1` (centres undefined) the activity change was -82.6% (active). For `O=C(COC(=O)c1cc(-c2cccs2)nn1-c1ccccc1)Nc1cc([N+](=O)[O-])ccc1Cl`, the activity change was 21.3% (inactive). For `CCOc1ccc2[nH]c(=O)c(CN(Cc3nnnn3Cc3ccccc3)CC3CCCO3)cc2c1` (centres undefined), the activity change was -63.9% (active). For `CCN1CN(Cc2ccccc2)CNC1=S`, the activity change was 0.299% (inactive). For `O=C(c1cccs1)N1C[C@H](n2cc(C3CC3)nn2)[C@@H](O)C[C@@H]1c1ccccc1`, the activity change was 0.261% (inactive). In the case of `CCOC(=O)C1=C(C)N(C[C@@H]2CC[C@@H](Cc3ccc(-c4ccccc4)cc3)O2)C(=O)NC1c1ccc([N+](=O)[O-])cc1` (some centres undefined), the activity change is reported as -63.7% (active). For `Cc1cc(C=O)c(C)n1-c1ccc(NC2CCCCC2)c([N+](=O)[O-])c1`, the activity change was -93.9% (active). With `O=C1c2ccccc2-c2ccccc2NC1O` (centres undefined) the activity change was 7.09% (inactive). In the case of `CSc1ncc(Sc2ccccc2)c(C(=O)O)n1`, the activity change is reported as 5.96% (inactive). In the case of `CCOC(=O)C1(C)CCCN(C(=O)c2ccc(F)c(Cl)c2)C1` (centres undefined), the activity change is reported as 7.31% (inactive). For `Cc1nn(Cc2ccc(Cl)cc2)c(Cl)c1/C=N/NC(=O)c1cccnc1`, the activity change was -70.6% (active). With `COc1ccccc1Cc1c(-c2ccc(Cl)cc2)nc2c3ccccc3ccn12` the activity change was 4.19% (inactive). For `Cc1ccnc(NC(=O)Cn2ccc([N+](=O)[O-])n2)c1`, the activity change was 15.1% (inactive). In the case of `COc1cc2c(cc1OC)CN(C(C)C(=O)Nc1cccc(S(=O)(=O)N3CCOCC3)c1)CC2` (centres undefined), the activity change is reported as -4.78% (inactive). With `COc1cccc(/C=N\Nc2nncc(-c3ccccc3)n2)c1` the activity change was -16.6% (inactive). In the case of `COc1cc(NC(=O)C2=C(C)OCCS2)c(Cl)cc1C(=O)NCCCN1CCCC(C)C1` (centres undefined), the activity change is reported as -28.6% (inactive). In the case of `O=C(Nc1ccc(F)cc1)N1CCCC(c2nc3c(nnn3Cc3ccccc3Cl)c(=O)[nH]2)C1` (centres undefined), the activity change is reported as -15.2% (inactive). With `O=C(Cn1ccc2cc(S(=O)(=O)N3CCCC3)ccc21)NCc1ccccc1` the activity change was 14.2% (inactive). For `CCOC(=O)N1CCN(CCC(=O)Nc2ccccc2)CC1`, the activity change was -4.73% (inactive). In the case of `O=S(=O)(Cc1ccc(Cl)cc1Cl)c1ccc(Cl)cc1`, the activity change is reported as -1.43% (inactive). In the case of `Nc1nc2c(ncn2[C@@H]2O[C@H](CNS(=O)(=O)N3CCc4ccccc4C3)[C@@H](O)[C@H]2O)c(=O)[nH]1`, the activity change is reported as 0.653% (inactive). For `C[C@H]1CN(c2ccc(Br)cc2)C(=O)[C@@H]1CC(=O)Nc1ccc(Br)cc1`, the activity change was 3.7% (inactive). For `COc1ccc(C(=O)COC(=O)COc2ccc(C)c(C)c2)cc1`, the activity change was 6.77% (inactive). In the case of `C(=N\Nc1ccc2ccccc2n1)/c1ccc2c(c1)OCO2`, the activity change is reported as -9.79% (inactive). In the case of `CCN1CCCC1CNc1ncnc2c1[nH]c1ccc(F)cc12` (centres undefined), the activity change is reported as -94.3% (active). With `COC(=O)c1sccc1NC(=O)COc1ccc(Cl)cc1` the activity change was -5.02% (inactive). For `CCC(C)Sc1nc2c(c(=O)[nH]c(=O)n2C)n1CC(O)COc1cccc2ccccc12` (centres undefined), the activity change was 23.6% (inactive). In the case of `COc1cc(CCC(=O)N2CCN(c3ccccc3Cl)CC2)cc(OC)c1OC`, the activity change is reported as 7.36% (inactive). For `CCn1cc(C(=O)NCC2CCCO2)c(=O)c2cc(S(=O)(=O)N3CCCCC3)ccc21` (centres undefined), the activity change was -22.1% (inactive). With `O=C(O)C(c1cccs1)C1(O)CCCCC1` (centres undefined) the activity change was 5.75% (inactive). With `CCOc1ccc2[nH]c(C(=O)N/N=C/c3cccc(OC)c3OC)cc2c1` the activity change was 0% (inactive). In the case of `CCC(=O)N(Cc1cc2ccccc2[nH]c1=O)c1ccc(OC)cc1`, the activity change is reported as -28.7% (inactive). For `COC(=O)Cn1nc(-c2ccccc2)c2cc(Cl)ccc21`, the activity change was -6.25% (inactive). In the case of `CCc1ccc(OCC(=O)NCC(c2ccc(Cl)cc2)N2CCCCC2)cc1` (centres undefined), the activity change is reported as -99.8% (active). For `C[C@@H]1NS(=O)(=O)c2cc(Cl)ccc2O[C@@H]1c1ccccc1`, the activity change was -5.88% (inactive). With `COC(=O)c1c(NC(=O)CN2C(=O)NC(CCc3ccccc3)C2=O)sc2c1CCCCC2` (centres undefined) the activity change was -15.4% (inactive). In the case of `COC(=O)Cc1ccc(OC2(C)CCN(Cc3ccc4c(c3)OCCO4)C2)cc1` (centres undefined), the activity change is reported as 12.5% (inactive). With `CC(C)Oc1ccc(C2NC(=O)NC2=O)cc1` (centres undefined) the activity change was 10.2% (inactive). For `CCOC(=O)Nc1ccc2c(c1)N(C(=O)CCN1CCN(CCO)CC1)c1ccccc1CC2`, the activity change was -7.2% (inactive). In the case of `COC(=O)c1ccccc1Oc1c(F)c(F)nc(N2CCOCC2)c1F`, the activity change is reported as 5.09% (inactive). In the case of `O=C(CCl)Nc1cccc(CP(=O)(c2ccccc2)c2ccccc2)c1`, the activity change is reported as -99.8% (active).
